The text below walks through data of PubChem BioAssay.

The nature of assay [1]: SK-BR-3 cell growth inhibitors, pilot screen, 24 h, human (AID 572).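 Also: compound exposure lasted between 18 and 24 h rather than exactly 24 h; 100% = carrier-treated control wells.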 Conditions: SK-BR-3 viability, CellTiter-Glo luminescence, at 10 µM, stronger effect = lower value. Background: ATP-based viability assays read luminescence as a measure of living cells.
A short description of assay [2]: HUVEC growth inhibition – cell-based, human, primary screen (AID 575;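 active = viability at or below 30% in both replicate assays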;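 also: 100% = median of untreated cell wells with 0.1% DMSO on each plate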). To be noted: HUVEC proliferation, CellTiter-Glo luminescence, 72 h; at 10 µM; stronger effect = lower value.
Assay [3] in a line: growth inhibitors of H69AR lung tumor, primary screen, human, duplicate replicates (AID 580;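 active = viability at or under a set limit in both replicates, limit being median viability minus 3 SD, cut at about 48% in these data, passing the limit was not always enough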;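 also: 100% = mean luminescence of untreated wells and 0% = no signal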). Conditions: H69AR lung tumor cells viability, ATP luminescence, 72 h; at 10 µM; stronger effect = lower value.
Assay [4] can be described thus: reversal of MRP1-mediated doxorubicin resistance, pilot screen, H69AR cells, doxorubicin co-treatment (AID 601;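 active = viability loss from added drug above about 55%, and viability with drug at most 40%, in both replicates, limit read from the data, passing the limit was not always enough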). To be noted: CellTiter-Glo, 72 h, at 10 µM; for differential viability (reversal): stronger effect = higher value.
A short description of assay [5]: 384-well plate pilot, post-Golgi transport modulator project, inhibition of yeast transport mutant growth (AID 636; in the data active = inhibition above about 31%). To be noted: absorbance 615 nm, about 18 h, stronger effect = higher value.
A short description of assay [6]: growth suppression of yeast trafficking mutant, preliminary HTS, modulators of trafficking downstream of Golgi apparatus project, 1536-format plate, OD 615 nm (AID 637; in the data active = inhibition above about 30%). To be noted: yeast transport mutant growth, absorbance 615 nm, 18 h; stronger effect = higher value.
Assay [7] in a line: OD615 S. cerevisiae growth inhibition, permissive medium, pilot counter-assay, permissive growth control for S. cerevisiae lifespan shortening project (AID 705;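 active = growth inhibition above 25% in both replicates, a cutoff set 3 SD above the mean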). Conditions: OD615, 24 h, at 10 µM, stronger effect = higher value.
Assay [8] in a line: Restrictive medium S. cerevisiae growth inhibition, OD615, pilot screen of yeast lifespan reduction project, restrictive growth control (AID 706;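 active = growth inhibition above a set limit, 3 SD over mean compound inhibition, in both replicates, cut at about 43% in these data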;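 also: modified DeaD lifespan yeast strain shifted to restrictive glucose medium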). To be noted: OD615, 48 h, at 10 µM, stronger effect = higher value.
The nature of assay [9]: viability gain of MRP-1-high H69AR cells under doxorubicin, pilot screen, MRP-1 activator project, CellTiter-Glo, duplicate (AID 807;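 active = viability increase at or above a cutoff of the median across tested compounds plus 3 SD, cut at about 8.5% in these data, passing the limit was not always enough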;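 also: compound pretreatment 18-22 h then 72 h combined with doxorubicin; 0% = doxorubicin alone and 100% = vehicle without doxorubicin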). To be noted: H69AR viability with doxorubicin, CellTiter-Glo luminescence; at 10 µM; stronger effect = higher value.
Assay [10] is described as follows: growth suppression of beta-catenin knockout HCT116, pilot screen, human colon tumor cells (AID 823;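 active = cell viability at or below a set limit in both duplicate runs, the limit being the all-compound median minus 4 SD, cut at about 23% in these data, passing the limit was not always enough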;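 also: 0% = wells killed by 20 µM Hyamine and 100% = untreated DMSO cell wells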). Conditions: CellTiter-Glo, 60 h, at 10 µM, stronger effect = lower value.
Assay [11] can be described thus: growth suppression of PTEN-deleted HCT116, pilot screen, cell-based, HCT116 clonal line, CellTiter-Glo (AID 824;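 active = viability at or below 27.92% in each of two runs, the all-compound median minus 4 SD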;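 also: 0% = 20 µM Hyamine control and 100% = vehicle cell control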). Conditions: 60 h, at 10 µM, stronger effect = lower value.
The nature of assay [12]: inhibitors of the yeast RAM network, pilot screen, dse1pr::URA3 reporter, 5-FOA selection (AID 869;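 active = inhibition over a set limit, the all-compound mean plus 3 SD, in both replicate runs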;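 also: 0% = DMSO wells with no growth and 100% = 10 µM 1-NA-PP1 with full growth; RAM network block rescues cells from 5-FOA so hits raise OD615 growth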). To be noted: S. cerevisiae dse1pr::URA3 5-FOA growth, OD615, 2 d; at 10 µM; stronger effect = higher value; strain carries analog-sensitive mutant Cbk1 kinase.
The nature of assay [13]: RAM signaling pathway blockade in yeast – S. cerevisiae, Pdr1DBD-CYC8 efflux-inhibited sensitized strain, primary screen (AID 1298;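 active = RAM network inhibition above 8.4% in each of two replicates, 3 SD over the compound average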;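 also: 0% = DMSO untreated cells without growth and 100% = 10 µM 1-NA-PP1 full growth; higher means more yeast growth rescued from 5-FOA killing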). Conditions: S. cerevisiae cbk1-as DSE1-URA3 strain, 5-FOA growth OD615, 2 d; at 50 µM; stronger effect = higher value.
The mark [14] stands for this setting: H69AR cells + 2 uM doxorubicin, measured here: viability with 2 uM doxorubicin, stronger effect = lower value.
The mark [15] stands for this setting: H69AR cells, compound alone cytotoxicity.

Inconclusive results are not listed. The source made the active and inactive calls.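 The calls were made as follows, unless noted: active = viability at or below 10% of carrier control in both of two separate runs; inconclusive = viability at or below 10% in only one of the two runs; inactive = the rest.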

For the compound `CCn1c(C(C#N)/C(=N\S(=O)(=O)c2cccs2)c2ccccc2)nc2ccccc21` (centres undefined), the viability (usually a read-out of living cells in per cent, often relative to untreated cells) in [1] was 112% (inactive); in [2], 96.2% (inactive); in [3], 81.7% (inactive); in [4] (setting [14]), 94.3%; in [4] (setting [15]), 81.7%; in assay [10], 87.4% (inactive). In [11], the viability was 90.2% (inactive). The differential viability (reversal) in assay [4] (H69AR cells + 2 uM doxorubicin) was -12.6% (inactive). Further, the inhibition (in general, the change of the read-out against control, counted positive when it falls) was 0.26% (inactive) in assay [5], -1.15% (inactive) in assay [6] and 1.55% (inactive) in [12]. The values for the growth inhibition in assay [7] and in [8] were -26.8% (inactive) and -15% (inactive), respectively. Also, the viability increase in assay [9] is -3.19% (inactive). For the same compound, the RAM network inhibition in [13] was 5.16% (inactive).
As to `O=C(CCC(=O)OCC(=O)c1ccccc1)NC1CCCCC1`, the viability in [1] is 68% (inactive); in assay [2], 108% (inactive); in assay [3] it was 101% (inactive); in [4] (setting [14]) it was 86.1%; in assay [4] (setting [15]), 101%; in assay [10], 93.6% (inactive). For the same compound, the viability in assay [11] was 95.6% (inactive). The differential viability (reversal) in assay [4] (H69AR cells + 2 uM doxorubicin) was 14.9% (inactive). The values for the inhibition in [5], in [6] and in [12] were -7.33% (inactive), -5.82% (inactive) and -0.295% (inactive), respectively. Further, the growth inhibition in assay [7] was -6.58% (inactive); in [8], -5.45% (inactive). Moreover, in assay [9], the viability increase is -0.49% (inactive). In assay [13], the RAM network inhibition was 5.37% (inactive).
Take `Cc1ccc(S(=O)(=O)N(CC(=O)N2CCC(C(N)=O)CC2)Cc2ccc(F)cc2)cc1`: the viability in assay [1] was 93% (inactive); in assay [2], 110% (inactive); in assay [3], 100% (inactive); in [4] (setting [14]), 88.8%; in assay [4] (setting [15]) it was 100%; in assay [10], 97.5% (inactive). In addition, the viability in assay [11] is 87.2% (inactive). Also, the differential viability (reversal) in assay [4] (H69AR cells + 2 uM doxorubicin) was 11.3% (inactive). Besides, the inhibition is -3.87% (inactive) in assay [5], -3.45% (inactive) in [6] and -0.07% (inactive) in assay [12]. In addition, the growth inhibition in assay [7] was -1.11% (inactive); in [8] it was 2.36% (inactive). In assay [9], the viability increase is -2.26% (inactive). Moreover, in [13], the RAM network inhibition is 1.49% (inactive).
For `CC1=C(C(N)=O)C(c2ccccn2)n2nc(SCc3ccccc3)nc2N1` (centres undefined), the viability was 88% (inactive) in assay [1]; 94% (inactive) in assay [2]; 93.8% (inactive) in [3]; 95.9% in assay [4] (setting [14]); 93.8% in [4] (setting [15]); 102% (inactive) in assay [10]. Also, the viability in [11] was 95.6% (inactive). The differential viability (reversal) in [4] (H69AR cells + 2 uM doxorubicin) was -2.02% (inactive). The inhibition in assay [5] is -3.92% (inactive); in assay [6] it was -5.64% (inactive); in assay [12], 0.46% (inactive). The growth inhibition is -2.97% (inactive) in assay [7] and 3.69% (inactive) in assay [8]. For the same compound, the viability increase in [9] is 2.38% (inactive). For the same compound, in [13], the RAM network inhibition is 2.59% (inactive).
`Cc1ccc(C)n1-c1ccc(N2CCOCC2)cc1`: the viability in [1] is 104% (inactive); in [2], 86.4% (inactive); in assay [3] it was 77.9% (inactive); in assay [4] (setting [14]) it was 93.4%; in [4] (setting [15]), 77.9%; in [10], 8.5% (active). The viability in [11] was 8.6% (active). The differential viability (reversal) in assay [4] (H69AR cells + 2 uM doxorubicin) is -15.4% (inactive). Besides, the results for the inhibition in assay [5], in assay [6] and in assay [12] were -6.35% (inactive), -3.33% (inactive) and 3.15% (inactive), respectively. For the same compound, the growth inhibition in [7] is -10.4% (inactive); in assay [8], -9.78% (inactive). The viability increase in assay [9] was -7.18% (inactive). The RAM network inhibition in [13] is 7.34% (inactive).
Regarding `O=C(Nc1ccc2c(c1)OCCO2)C1CCN(C(=O)c2ccc(F)cc2)CC1`, the viability in assay [1] is 90% (inactive); in [2] it was 94.9% (inactive); in assay [3] it was 92.5% (inactive); in [4] (setting [14]), 86.8%; in [4] (setting [15]), 92.5%; in [10], 92.3% (inactive). Moreover, the viability in assay [11] is 93% (inactive). For the same compound, the differential viability (reversal) in [4] (H69AR cells + 2 uM doxorubicin) is 5.68% (inactive). Also, the inhibition was -4.53% (inactive) in assay [5], -4.55% (inactive) in assay [6] and 0.685% (inactive) in [12]. Also, the growth inhibition in [7] was -9.55% (inactive); in assay [8], -4.03% (inactive). Also, in assay [9], the viability increase is -3.11% (inactive). Moreover, in [13], the RAM network inhibition is 6.28% (inactive).
Regarding `O=C(c1ccco1)c1nnn(Cc2ccccc2)c1-c1ccccc1`, the viability in assay [1] was 107% (inactive); in assay [2], 102% (inactive); in [3] it was 85.1% (inactive); in assay [4] (setting [14]), 81.7%; in assay [4] (setting [15]) it was 85.1%; in assay [10] it was 93.5% (inactive). In [11], the viability was 99.1% (inactive). In addition, the differential viability (reversal) in assay [4] (H69AR cells + 2 uM doxorubicin) is 3.42% (inactive). The inhibition in [5] was -2.93% (inactive); in assay [6], -4.73% (inactive); in assay [12] it was 2.21% (inactive). In addition, the growth inhibition in assay [7] is -6.81% (inactive); in assay [8], -8.41% (inactive). Further, the viability increase in assay [9] is -2.38% (inactive). For the same compound, in assay [13], the RAM network inhibition was -0.25% (inactive).
For `COC(=O)c1cc(-c2ccccc2)sc1NC(=O)c1cc(C)on1`, the viability in assay [1] was 121% (inactive); in assay [2] it was 96.6% (inactive); in assay [3] it was 95.9% (inactive); in assay [4] (setting [14]) it was 90.8%; in assay [4] (setting [15]), 95.9%; in assay [10], 93.7% (inactive). Further, the viability in assay [11] is 84.2% (inactive). In addition, the differential viability (reversal) in assay [4] (H69AR cells + 2 uM doxorubicin) was 5.14% (inactive). Further, the values for the inhibition in [5], in assay [6] and in [12] were -4.38% (inactive), -6.45% (inactive) and 1.4% (inactive), respectively. Moreover, the growth inhibition was -0.31% (inactive) in assay [7] and -11.1% (inactive) in assay [8]. Also, the viability increase in assay [9] is -2.24% (inactive). For the same compound, the RAM network inhibition in [13] was 2.94% (inactive).
As for `COc1cc(C(=O)N2CCN(c3cc(Cl)ccc3Cl)CC2)cc(OC)c1OC`, the viability is 77.5% (inactive) in assay [1]; 20.1% (active) in [2]; 29.8% (active) in [3]; 84.1% in assay [4] (setting [14]); 29.8% in assay [4] (setting [15]); 21.5% (active) in assay [11]. Moreover, the differential viability (reversal) in assay [4] (H69AR cells + 2 uM doxorubicin) is -54.3% (inactive). For the same compound, the inhibition in [5] was -4.27% (inactive); in [6], 0% (inactive); in [12], 0.575% (inactive). Further, the growth inhibition in assay [7] was -13.2% (inactive); in assay [8], -8.44% (inactive). The viability increase in [9] was -6.62% (inactive). For the same compound, in assay [13], the RAM network inhibition was 2.03% (inactive).
`Cn1c(=O)c2c(nc(CN3CCc4ccccc4C3)n2Cc2cccc(Cl)c2)n(C)c1=O`: the viability was 95% (inactive) in assay [1]; 45.5% (inactive) in assay [2]; 31.2% (active) in assay [3]; 18.5% in assay [4] (setting [14]); 31.2% in assay [4] (setting [15]); 42.6% (inactive) in assay [10]. The viability in [11] is 47.6% (inactive). Moreover, the differential viability (reversal) in assay [4] (H69AR cells + 2 uM doxorubicin) is 12.7% (inactive). For the same compound, the inhibition in [5] is -3.2% (inactive); in assay [6], -1.33% (inactive); in assay [12], -0.785% (inactive). The growth inhibition was -8.07% (inactive) in [7] and -5.74% (inactive) in assay [8]. In addition, the viability increase in assay [9] was -7.3% (inactive). For the same compound, the RAM network inhibition in assay [13] was 4.55% (inactive).
With `COc1ccc(N2CCN(C(=O)CSc3ccccc3)CC2)cc1`, the viability in assay [1] was 113% (inactive); in [2] it was 103% (inactive); in [3], 95.5% (inactive); in assay [4] (setting [14]), 83%; in assay [4] (setting [15]), 95.5%; in assay [10], 93.2% (inactive). Moreover, in assay [11], the viability was 85.9% (inactive). Further, in [4] (H69AR cells + 2 uM doxorubicin), the differential viability (reversal) is 12.5% (inactive). The inhibition was -8.13% (inactive) in assay [5], -2.18% (inactive) in assay [6] and 1.16% (inactive) in assay [12]. For the same compound, the growth inhibition in [7] is 3.53% (inactive); in assay [8] it was 11.6% (inactive). For the same compound, the viability increase in [9] was -3.92% (inactive). In addition, the RAM network inhibition in assay [13] was 3.22% (inactive).
